# An excerpt weighted towards active compounds, which were near 21% of everything screened.
# IL1B secr inh – inhibitors of inflammasome signaling (IL-1 beta secretion). THP-1 LPS/ATP IL-1B secretion, AlphaLISA, 16 h; active compounds read low. activity change, % at 57.5 µM. 360,000 tested, 4.7% active; in the data active = activity change below about -50%; inconclusive = mostly about -30% to -49%; note: % is set by controls: 0 for no effect and ±100 for the full control effect
#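 Secreted IL-1B measured by AlphaLISA bead assay after 16 h compound exposure of THP-1 cells; compounds (final up to 57.5 uM) added 1 h before LPS (250 ng/mL) and ATP (1.25 mM) stimulation; lower signal means less secretion.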
# ClpP mod – qHTS Assay for Activators of ClpP; 340,000 tested, 1.9% active; Potency, µM (titrated, usually from 57.5 µM), inactives show top-dose activity change, negative = active; purified B. subtilis ClpP, FRET peptide cleavage, 20 min; ATP-dependent Clp protease proteolytic subunit (Bacillus subtilis (strain 168)), P80244; active = well fitted falling curve with a large enough effect; inconclusive = small, poorly fitted or top-dose-only effect; inactive = no such curve, though single readings can be large or run the other way; note: potency is the fitted concentration of half-maximal effect; the source files actives as falling curves though it sought activators and does not explain the sign; nearly all actives have a fitted effect of over 65% in size
# Target sequence (P80244 whole entry, looked up): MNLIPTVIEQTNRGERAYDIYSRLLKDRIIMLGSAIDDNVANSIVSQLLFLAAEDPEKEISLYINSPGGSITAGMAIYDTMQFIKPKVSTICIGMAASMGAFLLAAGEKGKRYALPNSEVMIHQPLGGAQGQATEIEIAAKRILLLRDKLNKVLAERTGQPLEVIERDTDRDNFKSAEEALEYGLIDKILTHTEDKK
#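 ClpP 10 microg/mL final, pH 8 Tris/KCl buffer with BSA, glycerol, Tween-20; compound pinned in; FRET-FV substrate; RT 20 min; Ex320/Em430; ΔFRET vs ADEP 5.8 microM, DMSO, no enzyme.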
# D3 ag – activates the human D3 dopamine receptor. P35462. D3R DiscoveRx beta-arrestin cells, luminescence, 90 min. max activation, %. 410,000 tested, 0.58% active. AID 652048; in the data active = max activation above about 30%; note: 0% is about no effect
# Target sequence (P35462 whole entry, looked up): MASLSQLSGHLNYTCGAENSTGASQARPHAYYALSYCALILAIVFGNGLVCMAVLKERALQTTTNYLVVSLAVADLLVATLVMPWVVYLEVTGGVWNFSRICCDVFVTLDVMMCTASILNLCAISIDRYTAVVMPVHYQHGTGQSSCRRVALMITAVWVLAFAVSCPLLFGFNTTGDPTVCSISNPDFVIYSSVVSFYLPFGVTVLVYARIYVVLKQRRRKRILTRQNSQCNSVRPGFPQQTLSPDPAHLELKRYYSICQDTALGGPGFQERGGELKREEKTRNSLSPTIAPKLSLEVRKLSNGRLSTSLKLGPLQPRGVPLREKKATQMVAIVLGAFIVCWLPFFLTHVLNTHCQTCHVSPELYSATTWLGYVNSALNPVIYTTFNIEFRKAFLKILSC
#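 Agonist mode: compounds and dopamine controls were applied to plated cells for 90 min at 37 degrees C after an overnight attachment at 1500 cells/well. Luminescent read-out followed 30 - 60 minutes at room temperature with DiscoveRx detection reagent.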
# D3 antag – D3 dopamine receptor (human) antagonism; D3R cells, DiscoveRx beta-arrestin luminescence, antagonist mode; active compounds read low; P35462; max response, negative = inhibition, %; 360,000 tested, 2.5% active; in the data active = max response below about -50%; inconclusive = no clear call, values can overlap the other calls; note: % is set by controls: 0 for no effect and ±100 for the full control effect
#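 Cells plated overnight at 1500 cells/well, then exposed to library compounds with dopamine controls for 90 minutes at 37 degrees C. DiscoveRx reagent added for 30–60 minutes at room temperature; luminescence read, quantitative HTS format.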
# DT40 TDP1 CPT – DT40-hTDP1 cell growth loss with CPT. AID 686979. 420,000 tested, 12% active. Potency, µM (doses to about 46.2 µM), for the others: top-dose activity change, negative = growth inhibition, most hits filed as inhibitors. chicken DT40 Tdp1-/-;hTDP1 cells + 20 nM CPT, ATP luminescence, 48 h; note: potency is the fitted concentration of half-maximal effect; % is set by controls: 0 for no effect and ±100 for the full control effect; nearly all actives have a fitted effect of over 55% in size
#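 Chicken DT40 Tdp1-/- cells complemented with human TDP1, 400 cells/well, exposed to compounds plus 20 nM camptothecin for at least 48 h at 37 C; viability read as ATP content by CellTiter-Glo luminescence.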
# DT40 TDP1 no CPT – qHTS for Inhibitors of human tyrosyl-DNA phosphodiesterase 1 (TDP1): qHTS in cells in absence of CPT; 420,000 tested, 15% active; Potency, µM (highest dose often 46.2 µM), for inactives: top-dose activity change, negative = growth inhibition, most hits filed as inhibitors; AID 686978, 2013; DT40 Tdp1-/- hTDP1 cells, no CPT, ATP luminescence, 48 h; note: potency is the fitted concentration of half-maximal effect; % is set by controls: 0 for no effect and ±100 for the full control effect; nearly all actives have a fitted effect of over 55% in size
#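 Chicken DT40 Tdp1-/- cells stably complemented with human TDP1 were seeded at 400 cells/well with DMSO in place of 20 nM camptothecin. After compound pinning, cells grew at least 48 hr at 37 °C; viability read by CellTiter-Glo luminescence.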
# The depositor's hits bear a star; i = inactive; ? = inconclusive; / = not tested or not shown. Unless noted, calls come from the whole dose curve; as a rule, active = well fitted inhibition curve with a large enough effect; inconclusive = small, poorly fitted or top-dose-only effect; inactive = flat fitted curve, though single readings scatter.
SMILES,IL1B secr inh,ClpP mod,D3 ag,D3 antag,DT40 TDP1 CPT,DT40 TDP1 no CPT
Cn1nc(C(C)(C)C)cc1NC(=O)C1(C)CCN1C(=O)Cc1ccc(-c2ccccc2)cc1 (configuration not stated),-12.5,-0.2%,7.4,2.7,14.6µM*,18.4µM*
C=CCn1c(CNc2ccccc2)nnc1SCC(=O)N/N=C/c1ccc(O)cc1O,86.0,-2.1%,0.7,7.1,18.4µM*,?
CCN(C(=O)C(C)Sc1ccc(S(=O)(=O)N2CCOCC2)cn1)c1ccccc1 (configuration not stated),-12.9,-0.4%,-2.5,18.0,?,18.4µM*
CSc1ccccc1Nc1ncnc(N)n1,-5.5,2.4%,8.6,10.7,7.2%,-1.2%
Cc1nc(P(=O)(c2ccccc2)c2ccccc2)c(N2CCOCC2)o1,-18.9,3.1%,0.1,-0.8,-10.7%,0.5%
COc1ccc(NC(=O)N2CC[C@@]3(CCCN(C(=O)c4ccco4)C3)C2)cc1,/,/,/,/,4.3%,1.8%
CCc1ccccc1NC1c2ccccc2C(=O)N1Cc1ccco1 (configuration not stated),4.9,-1.0%,3.6,27.3,-4.7%,?
CN1CCN(C(=O)C[C@H]2CC[C@H]3[C@@H](COC[C@@H](O)CN3Cc3cccc(F)c3)O2)CC1,11.9,1.5%,10.1,21.3,-12.7%,4.0%
CCOC(=O)C1C(=O)C=C(c2cccs2)CC1c1ccccc1C (configuration not stated),1.7,-3.0%,1.7,-14.4,?,?
COc1ccc(CC(=O)NCc2nnc(SCCOc3ccccc3)n2C)cc1,-24.9,3.1%,-10.9,26.5,?,?
CC(=O)N1CCC2(CC1)CCN(C(=O)Nc1cccc(C#N)c1)CC2,/,/,/,/,0.8%,0.0%
COc1ccc(NC(=O)c2ccc(-c3ccccc3C(F)(F)F)o2)cc1,2.4,-11.0%,-74.8,?,?,16.4µM*
COCCCNC(=O)c1oc2c(c1C)-c1nn(Cc3ccccc3Cl)cc1CC2,/,?,-9.6,/,?,18.4µM*
CCC(=NCCc1c(C)[nH]c2ccc(C)cc12)C1=C(O)CC(c2ccccc2)CC1=O (configuration not stated),2.3,0.8%,-10.6,9.5,0.581µM*,0.82µM*
COc1ccc(-c2nnc(-c3ccc(N)cc3)o2)cc1,-18.4,28.2µM*,-1.2,12.4,-1.1%,-16.0%
Cc1cccc(N2CCN(Cc3nnc(-c4ccc5c(c4)OCO5)o3)CC2)c1C,/,-1.2%,-2.5,/,-4.0%,-3.4%
CCN1C=C(C(=O)OC)C(c2cccc(OC)c2OC)C(C(=O)OC)=C1,23.6,31.6µM*,-2.8,8.0,-7.9%,-0.5%
CCCCCCCCCCCCCCCCCC(=O)OC[C@@H](O)[C@H]1OC[C@H](O)[C@H]1O,/,/,-11.8,/,-17.0%,-17.7%
CCC1Oc2ccccc2N(CC(=O)NCCC2=CCCCC2)C1=O (configuration not stated),-17.4,-0.2%,-8.7,-6.6,16.4µM*,25.9µM*
COc1ccc(NC(=O)c2cc(C3CCCCN3C(=O)OCCF)on2)c(C)c1 (configuration not stated),12.7,-0.8%,-4.1,?,?,?
Cc1ccc(/C=N/NC(=O)c2csc3c2CCCC3)cc1,0.6,-5.0%,-8.4,14.4,1.3µM*,1.3µM*
CCOc1ccc(C(=O)Nc2nnc(SCc3cc(=O)n4ccccc4n3)s2)cc1,/,?,7.1,/,2.4%,-4.2%
Cc1cccc(C)c1NC(=O)c1cccc2c1C(=O)N(C1CCCCC1)C2,-61.6*,/,9.8,-11.3,7.31µM*,16.4µM*
Clc1cccc(Nc2nc(-c3ccncc3)cs2)c1,-60.6*,10.6%,2.2,1.0,?,?
COc1ccc(S(=O)(=O)N2CCN(CC(=O)NC3CC3)CC2)cc1,-2.3,-4.5%,1.2,-0.5,-0.4%,-10.4%
SMILES,IL1B secr inh,ClpP mod,D3 ag,D3 antag,DT40 TDP1 CPT,DT40 TDP1 no CPT
COc1ccc(NC(=O)CSc2n[nH]c(-c3ccccn3)n2)cc1,150.2,/,-2.4,-3.7,16.4µM*,23.1µM*
O/C(=C\c1nc2ccccc2[nH]1)c1cccs1,?,/,0.5,2.8,?,?
Cc1nc2ccccc2nc1OCc1cccc(Cl)c1,19.3,?,-2.4,-9.8,?,14.6µM*
O=C(N/N=C/c1ccc([N+](=O)[O-])s1)c1cccc(Br)c1,1.4,0.7%,-0.4,0.0,9.2µM*,10.3µM*
COC(=O)c1scc(-c2ccc(C)cc2)c1S(=O)(=O)Nc1ccc(F)cc1F,/,-0.9%,4.8,/,-13.8%,-20.2%
CCOc1ccc(CSC(=N)N)cc1[N+](=O)[O-],-96.6*,0.7%,-3.7,6.6,23.1µM*,?
Cc1nnc2sc(-c3csc4c3CCCC4)nn12,22.6,-8.9%,0.9,13.2,14.3%,-7.6%
Cc1ccc(-c2nn(C)c(=O)c3ccccc23)cc1CO,-1.6,-1.8%,-2.4,-50.3*,-29.7%,-15.7%
CC(C)COc1cccc(-c2cc(C(=O)N/N=C/c3ccncc3)c3ccccc3n2)c1,i,-14.0%,33.8*,66.2,9.2µM*,?
CCOC(=O)N(C)c1c(CC)nc2c(OCc3ccc(Cl)cc3)cccn12,-27.1,-2.1%,10.8,0.0,20.6µM*,14.6µM*
O=C(NNC(=S)Nc1ccccc1Cl)c1ccncc1,17.2,/,7.6,-11.9,10.1%,0.2%
CSCC[C@H](NC(=O)OC(C)(C)C)C(=O)N/N=C/c1ccc2nccnc2c1,18.7,0.7%,-4.7,-24.8,?,11.6µM*
CCOC(=O)c1c(NC(=O)c2cc3nc(-c4ccccc4)cc(C(F)(F)F)n3n2)sc2c1CCC(C)C2 (configuration not stated),/,-10.3%,-14.6,/,23.1µM*,18.4µM*
Cc1ccc(S(=O)(=O)C(CNC(=O)COc2ccc(Cl)cc2)c2ccco2)cc1 (configuration not stated),/,-2.3%,-13.2,/,23.1µM*,?
O=C(NC(=S)NC1CCS(=O)(=O)C1)c1ccccc1 (configuration not stated),-15.2,0.4%,7.9,14.9,1.6%,5.8%
CCOC(=O)C1Nc2ccc(C)cc2C2C=CCC12 (configuration not stated),-13.1,-3.9%,-2.3,0.0,?,18.4µM*
Clc1ccc2nc(-c3ccccc3)c(Cc3ccccc3)n2c1,61.0,-28.6%,5.8,13.0,?,18.4µM*
CSc1cccc(NC(=S)NCCCN2CCN(c3ccc(F)cc3)CC2)c1,-12.4,/,-7.8,10.8,12.6%,3.9%
